Measurements published in PubChem BioAssay (EPA / NIEHS).
Inconclusive results are not listed. Active and inactive are the calls of the source. Rule for the calls, unless noted: active = hit-call score of the fitted dose curve at least 0.9, where 1 is the maximum; inactive = score below 0.9.

Key:
[1] = read-out: Phosphatase and tensin (PTEN), PTEN (gene 5728); test: LTEA_HepaRG_PTEN: Life Technologies and Expression Analysis (LTEA) Assay for Phosphatase and tensin (PTEN) using HepaRG (AID 2283523); conditions: mRNA level, 48 h; actives raise or lower the signal
Method in brief: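 Expression of PTEN is quantified in the human liver line HepaRG following two days of dosing (top concentration 100 uM, half-log dilutions, 0.5% DMSO). Values derive from bidirectional curve fitting relative to DMSO controls.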

[2] = read-out: solute carrier (SLC22A1), SLC22A1 (gene 6580); test: LTEA_HepaRG_SLC22A1: Life Technologies and Expression Analysis (LTEA) Assay for solute carrier (SLC22A1) using HepaRG (AID 2283524); conditions: mRNA level, 48 h; actives raise or lower the signal
Method in brief: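 Transcript induction or suppression of SLC22A1 in human HepaRG cultures is scored after 48 h chemical treatment, with DMSO (0.5%) as baseline for bidirectional fitting. Concentrations span eight half-log points topping at 100 uM.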

[3] = read-out: Pyruvate Dehydrogenase Kinase 4 (PDK4), PDK4 (gene 5166); test: LTEA_HepaRG_PDK4: Life Technologies and Expression Analysis (LTEA) Assay for Pyruvate Dehydrogenase Kinase 4 (PDK4) using HepaRG (AID 2283525); conditions: mRNA level, 48 h; actives raise or lower the signal
Method in brief: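 Eight-point, half-log concentration series (max 100 uM, 0.5% DMSO) applied to differentiated HepaRG cells for 48 h in duplicate. Endpoint: PDK4 mRNA induction or repression by qRT-PCR against DMSO baseline.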

[4] = read-out: NAD(P)H dehydrogenase [quinone] 1 (NQO1), NQO1 (gene 1728); test: LTEA_HepaRG_NQO1: Life Technologies and Expression Analysis (LTEA) Assay for NAD(P)H dehydrogenase [quinone] 1 (NQO1) using HepaRG (AID 2283526); conditions: mRNA level, 48 h; actives raise or lower the signal
Method in brief: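 In this assay, gene expression is read by qRT-PCR after 48 h exposure of HepaRG cells to eight concentrations (max 100 uM, half-log) in 0.5% DMSO. Each chemical runs in duplicate, and activity is scored relative to vehicle.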

[5] = read-out: Nuclear factor erythroid 2-related factor 2 (Homo sapiens) (UniProt Q16236); test: LTEA_HepaRG_NFE2L2: Life Technologies and Expression Analysis (LTEA) Assay for Nuclear factor erythroid 2-related factor 2 (NFE2L2) Transcription Factor using HepaRG (AID 2283527); conditions: mRNA level, 48 h; actives raise or lower the signal
Method in brief: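 Human liver HepaRG line treated in duplicate for 48 h with an eight-point series topping at 100 uM. Gene expression of NFE2L2 by qRT-PCR, bidirectionally fitted against the vehicle control.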

[6] = read-out: succinate dehydrogenase complex iron sulfur subunit B (SDHB), SDHB (gene 6390); test: LTEA_HepaRG_SDHB: Life Technologies and Expression Analysis (LTEA) Assay for succinate dehydrogenase complex iron sulfur subunit B (SDHB) using HepaRG (AID 2283528); conditions: mRNA level, 48 h; actives raise or lower the signal
Method in brief: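 HepaRG, 48 h exposure, 8-pt half-log series from 100 uM in 0.5% DMSO, duplicates. Readout: SDHB mRNA by Fluidigm qRT-PCR vs housekeeping genes; bidirectional fit relative to DMSO.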

[7] = read-out: Signal transducer and activator of transcription 3 (Homo sapiens) (UniProt P40763); test: LTEA_HepaRG_STAT3: Life Technologies and Expression Analysis (LTEA) Assay for Signal transducer and activator of transcription (STAT3) using HepaRG (AID 2283529); conditions: mRNA level, 48 h; actives raise or lower the signal
Method in brief: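 In this transcriptional endpoint, HepaRG cultures receive test chemicals at up to 100 uM for 48 h, tested in duplicate. STAT3 mRNA is normalized to ACTB, GAPDH and POLR2A.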

[8] = read-out: solute carrier (SLCO1B1), SLCO1B1 (gene 10599); test: LTEA_HepaRG_SLCO1B1: Life Technologies and Expression Analysis (LTEA) Assay for solute carrier (SLCO1B1) using HepaRG (AID 2283530); conditions: mRNA level, 48 h; actives raise or lower the signal
Method in brief: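 Differentiated human HepaRG cells, plated 48 h, switched to serum-free induction medium and exposed in duplicate for 48 h to 8 half-log concentrations (top 100 uM) in 0.5% DMSO. SLCO1B1 mRNA by TaqMan qRT-PCR, normalized to ACTB/GAPDH/POLR2A.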

[9] = read-out: sulfotransferase 2A1 (SULT2A1), SULT2A1 (gene 6822); test: LTEA_HepaRG_SULT2A1: Life Technologies and Expression Analysis (LTEA) Assay for sulfotransferase 2A1 (SULT2A1) using HepaRG (AID 2283531); conditions: mRNA level, 48 h; actives raise or lower the signal
Method in brief: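 Differentiated human HepaRG cells in serum-free induction medium were exposed for 48 h to eight half-log concentrations (top 100 uM, 0.5% DMSO). SULT2A1 mRNA was measured by qRT-PCR, normalized to ACTB, GAPDH and POLR2A, and fitted bidirectionally against DMSO.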

[10] = read-out: Transforming Growth Factor (TGFA), TGFA (gene 7039); test: LTEA_HepaRG_TGFA: Life Technologies and Expression Analysis (LTEA) Assay for Transforming Growth Factor (TGFA) using HepaRG (AID 2283532); conditions: mRNA level, 48 h; actives raise or lower the signal
Method in brief: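 Gene expression of TGFA was quantified by qRT-PCR after human HepaRG cells were treated for 48 h with test chemicals (eight concentrations, highest 100 uM, 0.5% DMSO). Activity in either direction was fitted relative to DMSO.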

[11] = read-out: Transforming Growth Factor (TGFB1), TGFB1 (gene 7040); test: LTEA_HepaRG_TGFB1: Life Technologies and Expression Analysis (LTEA) Assay for Transforming Growth Factor (TGFB1) Transporter using HepaRG (AID 2283533); conditions: mRNA level, 48 h; actives raise or lower the signal
Method in brief: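 Differentiated human HepaRG cells in serum-free induction medium were exposed in duplicate for 48 h to eight concentrations (top 100 uM, half-log steps, 0.5% DMSO). TGFB1 mRNA was quantified by qRT-PCR, normalized to ACTB, GAPDH, POLR2A, and fitted bidirectionally against DMSO.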

[12] = read-out: TIMP1, TIMP1 (gene 7076); test: LTEA_HepaRG_TIMP1: Life Technologies and Expression Analysis (LTEA) Assay for TIMP1 using HepaRG (AID 2283534); conditions: mRNA level, 48 h; actives raise or lower the signal
Method in brief: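 Differentiated human HepaRG cells in serum-free induction medium were exposed 48 h to chemicals (8 half-log concentrations, top 100 uM, 0.5% DMSO). TIMP1 mRNA was quantified by TaqMan qRT-PCR, normalized to ACTB/GAPDH/POLR2A; bidirectional fit versus DMSO.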

[13] = read-out: Tumor necrosis factor receptor 1 (TNFRSF1A), TNFRSF1A (gene 7132); test: LTEA_HepaRG_TNFRSF1A: Life Technologies and Expression Analysis (LTEA) Assay for Tumor necrosis factor receptor 1 (TNFRSF1A) using HepaRG (AID 2283535); conditions: mRNA level, 48 h; actives raise or lower the signal
Method in brief: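 Differentiated human HepaRG cells were exposed in duplicate for 48 h in serum-free induction medium to eight concentrations (top 100 uM, half-log steps, 0.5% DMSO). TNFRSF1A mRNA was quantified by qRT-PCR, normalized to ACTB, GAPDH and POLR2A, then fitted bidirectionally against DMSO.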

[14] = read-out: Thyroid Hormone Responsive (THRSP), THRSP (gene 7069); test: LTEA_HepaRG_THRSP: Life Technologies and Expression Analysis (LTEA) Assay for Thyroid Hormone Responsive (THRSP) using HepaRG (AID 2283536); conditions: mRNA level, 48 h; actives raise or lower the signal
Method in brief: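 Cell model: human HepaRG, approx. 100,000 cells/well, 0.5% DMSO vehicle. Exposure lasts 48 h; phenobarbital 1 mM serves as induction positive control. Gene expression is measured by qRT-PCR against three endogenous control genes.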

[15] = read-out: Cellular tumor antigen p53 (Homo sapiens) (UniProt P04637); test: LTEA_HepaRG_TP53: Life Technologies and Expression Analysis (LTEA) Assay for Tumor Protein P53 (TP53) using HepaRG (AID 2283537); conditions: mRNA level, 48 h; actives raise or lower the signal
Method in brief: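 HepaRG, 48 h exposure, top 100 uM, half-log 8-point, 0.5% DMSO vehicle, duplicates. Read: TP53 mRNA by TaqMan qRT-PCR, normalised to ACTB/GAPDH/POLR2A; bidirectional fit vs DMSO.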

[16] = read-out: UDP glucuronosyltransferase (UGT1A1), UGT1A1 (gene 54658); test: LTEA_HepaRG_UGT1A1: Life Technologies and Expression Analysis (LTEA) Assay for UDP glucuronosyltransferase (UGT1A1) using HepaRG (AID 2283538); conditions: mRNA level, 48 h; actives raise or lower the signal
Method in brief: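 mRNA induction or loss of UGT1A1, by TaqMan qRT-PCR, in duplicate HepaRG wells after 48 h exposure to half-log dilutions topping at 100 uM; DMSO (0.5%) served as baseline.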

[17] = read-out: UDP glucuronosyltransferase (UGT1A6), UGT1A6 (gene 54578); test: LTEA_HepaRG_UGT1A6: Life Technologies and Expression Analysis (LTEA) Assay for UDP glucuronosyltransferase (UGT1A6) using HepaRG (AID 2283539); conditions: mRNA level, 48 h; actives raise or lower the signal
Method in brief: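 Human HepaRG cells were dosed for 48 h in serum-free induction medium with 0.5% DMSO vehicle, eight-point half-log series from 100 uM, in duplicate. UGT1A6 mRNA was measured by qRT-PCR, normalized to ACTB, GAPDH, POLR2A, and fitted bidirectionally against DMSO.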

[18] = read-out: X-box binding protein 1 (XBP1), XBP1 (gene 7494); test: LTEA_HepaRG_XBP1: Life Technologies and Expression Analysis (LTEA) Assay for X-box binding protein 1 (XBP1) using HepaRG (AID 2283540); conditions: mRNA level, 48 h; actives raise or lower the signal
Method in brief: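 Differentiated human HepaRG cells in serum-free induction medium were exposed in duplicate for 48 h to eight half-log concentrations up to 100 uM in 0.5% DMSO. XBP1 mRNA was quantified by qRT-PCR, normalised to ACTB, GAPDH and POLR2A, with bidirectional fitting against DMSO.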

[19] = LTEA_HepaRG_LDH_cytotoxicity: Cytotoxicity Assessment in the Life Technologies and Expression Analysis (LTEA) Assay (AID 2283563; active = hit-call score of the fitted dose curve at least 0.9, where 1 is the maximum;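 for AC50: LDH activity released into spent culture medium as a marker of cell death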)
Method in brief: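 Differentiated human HepaRG cells, plated 48 h beforehand, were switched to serum-free induction medium and exposed for 48 h to eight half-log concentrations (top 100 uM) in 0.5% DMSO. LDH was measured in spent medium; activity was fitted relative to DMSO vehicle.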

[20] = ATG_XTT_Cytotoxicity: Cytotoxicity Assessment in the Attagene TRANS-FACTORIAL HepG2 Assay (AID 2283584; active = hit-call score of the fitted dose curve at least 0.9, where 1 is the maximum)
Method in brief: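 HepG2 human liver cells, transiently transfected with multiple GAL4-UAS reporter units, were dosed and read at 24 h by XTT as cell number. Loss of signal was fitted relative to DMSO negative control baseline.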

Measured: AC50

Chain of Cellular tumor antigen p53 (Homo sapiens) (P04637 whole entry, looked up): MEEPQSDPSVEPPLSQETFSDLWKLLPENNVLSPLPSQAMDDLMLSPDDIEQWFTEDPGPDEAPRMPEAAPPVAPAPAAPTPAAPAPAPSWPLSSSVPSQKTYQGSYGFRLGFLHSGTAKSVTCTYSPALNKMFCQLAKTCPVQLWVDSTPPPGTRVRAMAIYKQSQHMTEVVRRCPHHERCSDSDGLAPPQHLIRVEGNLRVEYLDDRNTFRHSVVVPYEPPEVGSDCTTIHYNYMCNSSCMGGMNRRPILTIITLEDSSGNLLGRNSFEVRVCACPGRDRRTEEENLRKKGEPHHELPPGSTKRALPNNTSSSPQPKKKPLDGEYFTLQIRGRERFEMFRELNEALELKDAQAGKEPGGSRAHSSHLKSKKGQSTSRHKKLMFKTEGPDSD
Chain of Nuclear factor erythroid 2-related factor 2 (Homo sapiens) (Q16236 whole entry, looked up): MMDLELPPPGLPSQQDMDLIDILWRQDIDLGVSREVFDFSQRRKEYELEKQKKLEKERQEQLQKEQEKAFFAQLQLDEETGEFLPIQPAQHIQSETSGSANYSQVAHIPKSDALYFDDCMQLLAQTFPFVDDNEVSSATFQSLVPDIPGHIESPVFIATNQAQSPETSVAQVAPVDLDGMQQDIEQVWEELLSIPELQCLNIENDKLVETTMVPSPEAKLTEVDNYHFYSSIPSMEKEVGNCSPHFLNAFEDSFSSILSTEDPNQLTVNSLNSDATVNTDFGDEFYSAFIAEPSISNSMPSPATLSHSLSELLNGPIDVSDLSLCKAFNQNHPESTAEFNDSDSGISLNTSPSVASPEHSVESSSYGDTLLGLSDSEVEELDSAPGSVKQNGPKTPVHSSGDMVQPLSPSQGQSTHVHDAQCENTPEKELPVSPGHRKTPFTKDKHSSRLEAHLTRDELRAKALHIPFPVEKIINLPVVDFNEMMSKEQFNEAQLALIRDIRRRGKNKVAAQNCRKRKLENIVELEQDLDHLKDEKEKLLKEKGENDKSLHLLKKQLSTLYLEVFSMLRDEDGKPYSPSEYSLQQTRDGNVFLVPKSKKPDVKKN
Chain of Signal transducer and activator of transcription 3 (Homo sapiens) (P40763 whole entry, looked up): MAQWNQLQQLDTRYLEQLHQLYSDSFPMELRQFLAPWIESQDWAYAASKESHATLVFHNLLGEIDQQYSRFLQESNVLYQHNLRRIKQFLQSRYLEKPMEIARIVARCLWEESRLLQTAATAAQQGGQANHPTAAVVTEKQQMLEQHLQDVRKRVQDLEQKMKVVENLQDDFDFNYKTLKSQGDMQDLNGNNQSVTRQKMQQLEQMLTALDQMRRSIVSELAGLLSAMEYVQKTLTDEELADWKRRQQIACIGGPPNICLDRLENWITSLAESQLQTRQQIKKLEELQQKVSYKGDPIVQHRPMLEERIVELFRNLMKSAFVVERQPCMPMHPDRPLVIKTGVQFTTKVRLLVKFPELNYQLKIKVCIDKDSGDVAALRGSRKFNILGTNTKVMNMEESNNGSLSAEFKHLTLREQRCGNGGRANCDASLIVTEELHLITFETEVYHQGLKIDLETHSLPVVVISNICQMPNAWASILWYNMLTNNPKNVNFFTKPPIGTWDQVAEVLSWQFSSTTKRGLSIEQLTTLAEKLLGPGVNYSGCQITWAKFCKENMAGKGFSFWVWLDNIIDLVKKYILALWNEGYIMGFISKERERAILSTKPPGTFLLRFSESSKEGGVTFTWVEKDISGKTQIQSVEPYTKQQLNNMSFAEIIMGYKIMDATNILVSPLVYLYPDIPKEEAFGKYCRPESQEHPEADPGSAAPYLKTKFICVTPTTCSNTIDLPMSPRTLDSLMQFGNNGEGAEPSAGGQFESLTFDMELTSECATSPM

Cc1cccc(N)c1
not listed: [20]
inactive: all other assays above

Nc1cc2c3c(c1)C(c1ccccc1)=N[C@@H](NC(=O)c1cccnc1)C(=O)N3CC2
not listed: [15] | [20]
inactive: all other assays above

CC(Cl)(Cl)C(=O)O
not listed: [15] | [20]
inactive: all other assays above

Cc1ccc(N)cc1N
active: [3] 36.3 µM | [14] 4.89 µM | [16] 15 µM
not listed: [20]
inactive: all other assays above

CCC1(c2ccccc2)C(=O)N=C(O)NC1=O (configuration not stated)
active: [16] 50 µM
inactive: all other assays above

O=[N+]([O-])c1ccccc1
not listed: [20]
inactive: all other assays above

O=P(Oc1ccccc1)(Oc1ccccc1)Oc1ccccc1
active: [2] 50 µM | [3] 28.4 µM | [5] 21.2 µM | [11] 77.5 µM | [12] 73.1 µM | [15] 50 µM | [16] 3.1 µM | [19] 72.7 µM
inactive: all other assays above

CCC(C)(C)c1ccc(O)cc1
inactive: all assays above

O=C(O)C(Cl)Cl
active: [17] 0.312 µM
not listed: [15]
inactive: all other assays above

CSC(C)(C)C=NO
not listed: [15]
inactive: all other assays above

CC1=C(C(=O)Nc2ccccc2)S(=O)(=O)CCO1
inactive: [20]

CCOP(=S)(OCC)SCS(=O)(=O)CC
inactive: [20]

CC1(C)CN=C(NN=C(/C=C/c2ccc(C(F)(F)F)cc2)/C=C/c2ccc(C(F)(F)F)cc2)NC1
inactive: [20]

COC(N)=O
inactive: [20]

Cc1ccc(O)cc1C
not listed: [5] | [19] | [20]
inactive: all other assays above
